# Measured values taken from PubChem BioAssay (NCI).
# About 83,000 compounds went through this panel and 20% of them were active in at least one assay; those are over-represented in the sample as a whole.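 Activity criterion: percent growth below 10, measured after cells in 96-well plates were exposed to a single compound concentration for 48 hours.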 Values without a mark were called inactive. Calls of active or inactive are those of the source.
# Tests used:
# Test in all cases: NCI-60 one-dose screen, 48 h (100 = growth as untreated, 0 = no growth, -100 = all killed)
# NCI-H23 lung = conditions: 10 µM unless noted
# NCI-H226 lung = conditions: 10 µM unless noted
# NCI-H322M lung = conditions: 10 µM unless noted
# NCI-H460 lung = conditions: 10 µM unless noted
# HOP-92 NSCLC = conditions: 10 µM
# NCI-H522 lung = conditions: 10 µM
# A549/ATCC NSCLC = conditions: 10 µM unless noted
# 786-0 renal = conditions: 10 µM unless noted
# COLO 205 colon = conditions: 10 µM unless noted
# DU-145 prostate = conditions: 10 µM unless noted
# K-562 leukemia = conditions: 10 µM unless noted
# MDA-MB-231 breast = conditions: 10 µM unless noted
# RXF 393 renal = conditions: 10 µM unless noted
# SF-268 CNS = conditions: 10 µM unless noted
# SF-295 CNS = conditions: 10 µM unless noted
# SF-539 CNS = conditions: 10 µM unless noted
# UACC-257 melanoma = conditions: 10 µM unless noted
# M14 melanoma = conditions: 10 µM unless noted
# MALME-3M melanoma = conditions: 10 µM unless noted
Compound,growth (NCI-H23 lung),growth (NCI-H226 lung),growth (NCI-H322M lung),growth (NCI-H460 lung),growth (HOP-92 NSCLC),growth (NCI-H522 lung),growth (A549/ATCC NSCLC),growth (786-0 renal),growth (COLO 205 colon),growth (DU-145 prostate),growth (K-562 leukemia),growth (MDA-MB-231 breast),growth (RXF 393 renal),growth (SF-268 CNS),growth (SF-295 CNS),growth (SF-539 CNS),growth (UACC-257 melanoma),growth (M14 melanoma),growth (MALME-3M melanoma) [%]
CCCCCCCCCCCCCCCCCC1=NCCN1CS(=O)(=O)O,87.5%,87.5%,15.5%,-79.1% (active),38.5%,84.5%,-8.05% (active),74.5%,29.2%,33.7%,-10.9% (active),-15.8% (active),69.9%,-24.5% (active),74.6%,61.2%,91.8%,34.6%,
COc1ccc2c(c1)/C(=C/c1c(-c3cc(OC)c(OC)c(OC)c3)nc3sccn13)C(=O)N2,99.1%,97%,92.3%,108%,31.7%,86.5%,110%,95.7%,107%,88%,87.3%,66.1%,82.4%,107%,93.2%,91.9%,101%,,
Nc1cc(N)c2nc(NCCc3ccc(Cl)c(Cl)c3)cnc2c1,63.8%,61.4%,-3.74% (active),71.9%,-54.9% (active),17.3%,71.1%,37.5%,5.65% (active),101%,-23.1% (active),-23.5% (active),51.1%,30.8%,89.4%,89.6%,90.4%,,
COc1cc(-c2c3c(cn2CCN2CCCCC2)-c2oncc2CC3)cc(OC)c1OC,98.6%,90.2%,110%,101%,81.8%,90.9%,101%,105%,103%,109%,108%,109%,100%,94.7%,97.6%,94%,109%,105%,110
COc1ccccc1Cn1cc2c(c1)-c1oncc1CC2,20.6%,38.9%,24%,4.04% (active),80.3%,43.3%,28.9%,38.6%,-28.2% (active),22.5%,15.9%,16.5%,4.54% (active),35.2%,-28.8% (active),-13.8% (active),66.7%,14.4%,
O=C(/C=C1\C(=O)N(Cc2ccc([N+](=O)[O-])cc2)c2ccccc21)c1ccc(OCCN2CCCCC2)cc1,-10.4% (active),-41.1% (active),49.2%,39%,-74.5% (active),-75% (active),48.2%,-88.1% (active),-49.5% (active),-35.3% (active),-35.2% (active),-60.8% (active),-90.7% (active),-35.4% (active),49.7%,-84.6% (active),-4.94% (active),-59.4% (active),
CC(=O)Nc1ccc(CC#N)cc1Br,110%,96.4%,105%,101%,94%,92.9%,103%,101%,109%,107%,111%,112%,,106%,105%,103%,103%,105%,101
CCOc1ccccc1/C=N\N=C(N/N=C/c1ccccc1OCC)N/N=C/c1ccccc1OCC,18.8%,20.3%,11.3%,1.36% (active),-21.1% (active),1.5% (active),9.6% (active),22.9%,-38.9% (active),16.1%,21.4%,9.5% (active),19.2%,,9.61% (active),,7.38% (active),32.3%,24.1
CCOC(=O)NNc1[nH]c(-c2ccc(OC)cc2)cc1C#N,88.9%,101%,79.4%,99.1%,76.4%,76%,100%,94.8%,14.5%,108%,68.9%,89.8%,96%,103%,111%,94.3%,92.5%,,
COc1ccc(OC)c(Cn2cc3c(c2)-c2oncc2CC3)c1,28.8%,70.2%,26%,14.1%,59.8%,50.3%,43.3%,46%,35.8%,52%,14.7%,42%,36.7%,57.5%,-8.86% (active),-7.35% (active),60.5%,4.07% (active),
O=C(O)c1occ(Cl)c1Cl,112%,114%,116%,118%,95.3%,116%,97.8%,111%,114%,114%,101%,110%,108%,113%,101%,111%,108%,114%,
NC(N)=N/N=C/c1cccc(Br)c1,97.6%,88.7%,91.2%,104%,88.9%,100%,98.8%,94.2%,90.2%,118%,93.6%,105%,95.8%,,99.3%,101%,106%,92.8%,100
O=S(=O)(O)CCI,102%,95.9%,101%,104%,103%,103%,114%,106%,111%,112%,112%,104%,98.8%,104%,105%,102%,113%,99%,113
CCOC(=O)C1CCCN1C(=O)C1(NC(C)=O)CCCC1 (stereo not drawn),100%,104%,91.3%,98.2%,84.7%,107%,101%,102%,105%,103%,110%,121%,110%,,104%,95.8%,102%,95.2%,96.7
N=C(N)N=Nc1ccc(NN=C(N)N)cc1,104%,81.5%,126%,85.8%,96%,88.1%,8.54% (active),98.9%,64.1%,95.4%,96.2%,86.2%,81.6%,,101%,,94%,78.6%,138
O=C(/C=C/c1c[nH]c2ccccc12)c1cc2ccccc2o1,97.2%,100%,99.7%,107%,83.2%,79.8%,89.5%,86.6%,130%,95.6%,37.2%,84.6%,114%,80.6%,91%,82.1%,98.4%,84.2%,
COc1ccc(Cn2cc3c(c2-c2ccccc2)CCc2cnoc2-3)cc1N,20.5%,13%,35%,-4.24% (active),64.1%,33.8%,29.4%,38.8%,-24.7% (active),13.7%,14.8%,15.2%,15.2%,28.7%,-19.7% (active),-13.1% (active),63.2%,18.2%,
